Experimental data: the supplement of paper PMC13380429

What was measured:
[1] = test system: Vero E6 infected with SARS-CoV-2; assay: morphology score (similarity to uninfected cells); higher = more like uninfected cells; conditions: 24 h
[2] = test system: Vero E6 infected with SARS-CoV-2; assay: SARS-CoV-2 infection rate relative to infected DMSO; higher = more infection, active = 60 or less; conditions: 24 h

Row | SMILES | morphology score [1] | SARS-CoV-2 infection rate [2]
1 | O=C(NC1CCNCC1)[C@@H]1CC[C@@H]2CN1C(=O)N2OS(=O)(=O)O [relebactam] (10 µM) | 0.0111 | 110% (inactive)
2 | O=C(O)C[C@H]1CC[C@H](c2ccc(-c3ccc(Nc4ccc(C(F)(F)F)nc4)cn3)cc2)CC1 (10 µM) | 0.27 | 73.5% (inactive)
3 | CN(Cc1cnc2nc(N)nc(N)c2n1)c1ccc(C(=O)N[C@@H](CCC(=O)O)C(=O)O)cc1 [methotrexate] (10 µM) | -0.183 | 100% (inactive)
4 | C=CC(=O)Nc1cccc(Nc2nc(Nc3ccc(Oc4ccnc(C(=O)NC)c4)cc3)ncc2F)c1 (0.833333 µM) | 0.147 | 110% (inactive)
5 | CNCCn1c(=O)c2cc(OC)c(OC)cc2c2cnc3cc4c(cc3c21)OCO4 (10 µM) | -0.381 | 118% (inactive)
6 | CN1CCN(c2cccc(Nc3nc4c(-c5ccc(S(C)(=O)=O)cc5)cccn4n3)c2)CC1 (0.833333 µM) | 0.157 | 106% (inactive)
7 | C[C@H](Nc1cc(NS(=O)(=O)N2CCC2)nc(SCc2cccc(F)c2F)n1)[C@@H](O)CO (10 µM) | 0.112 | 99% (inactive)
8 | Nc1nc2[nH]cnc2c(=S)[nH]1 [thioguanine] (0.833333 µM) | 0.218 | 98.5% (inactive)
9 | CCOC(=O)OC(C)OC(=O)[C@@H]1N2C(=O)[C@@H](NC(=O)[C@H](N)c3ccccc3)[C@H]2SC1(C)C (some centres undefined) [bacampicillin] (10 µM) | -0.0144 | 114% (inactive)
10 | CCc1cc2c(c(CC)n1)CCC(=O)N2Cc1ccc(-c2ccccc2-c2nnn[nH]2)cc1 (10 µM) | 0.264 | 98.5% (inactive)
11 | COC(=O)[C@@H]1C[C@H](OC(C)=O)C(=O)[C@H]2[C@@]1(C)CC[C@H]1C(=O)O[C@H](c3ccoc3)C[C@]21C [salvinorin-A] (10 µM) | 0.127 | 100% (inactive)
12 | CO/N=C(\C(=O)N[C@@H]1C(=O)N2C(C(=O)OCOC(=O)C(C)(C)C)=C(C)CS[C@H]12)c1csc(N)n1 [cefetamet-pivoxil] (10 µM) | 0.225 | 96.5% (inactive)
13 | CC(C)[C@@]1(NC(=O)[C@@H]2C[C@@H]3c4cccc5[nH]cc(c45)C[C@H]3N(C)C2)O[C@@]2(O)[C@@H]3CCCN3C(=O)[C@H](Cc3ccccc3)N2C1=O [dihydroergocristine] (10 µM) | -0.123 | 117% (inactive)
14 | O=c1c(O)c(-c2cc(O)c(O)c(O)c2)oc2cc(O)cc(O)c12 [myricetin] (10 µM) | 0.195 | 110% (inactive)
15 | O=C(Nc1ccc(OC(F)(F)F)cc1)c1sccc1NCc1ccnc2ccccc12 (10 µM) | 0.0678 | 90% (inactive)
16 | CCOC(=O)c1ccc(-c2ccc(OC(=O)N(C)Cc3cccc(-c4ccncc4)c3)cc2)cc1 (10 µM) | 0.0201 | 104% (inactive)
17 | CCOP(=S)(OCC)Oc1ccc2c(C)c(Cl)c(=O)oc2c1 [coumophos] (10 µM) | -0.0715 | 110% (inactive)
18 | CC1(C)N=C(N)N=C(N)N1OCCCOc1cc(Cl)c(Cl)cc1Cl (10 µM) | 0.205 | 89.5% (inactive)
19 | CCCc1c(OCC(O)COc2ccc3c(=O)cc(C(=O)O)oc3c2CCC)ccc(C(C)=O)c1O (centres undefined) (10 µM) | 0.197 | 99.5% (inactive)

Row | SMILES | morphology score [1] | SARS-CoV-2 infection rate [2]
20 | C[C@]12C=CC(=O)C=C1CC[C@@H]1[C@@H]2[C@@H](O)C[C@@]2(C)[C@H]1CC[C@]2(O)C(=O)COP(=O)(O)O [prednisolone-sodium-phosphate] (10 µM) | -0.0179 | 93.5% (inactive)
21 | OC(CNCC(O)C1CCc2cc(F)ccc2O1)C1CCc2cc(F)ccc2O1 (centres undefined) [nebivolol] (10 µM) | 0.0502 | 108% (inactive)
22 | O=C(O)CCc1nc(-c2ccccc2)c(-c2ccccc2)o1 [oxaprozin] (10 µM) | -0.00592 | 116% (inactive)
23 | COC(=O)c1ccc2c(c1)nc(NC(=O)c1ccccc1)n2CCCc1ccccc1 (10 µM) | 0.0334 | 94.5% (inactive)
24 | CCOC(=O)C1=C[C@]2(CC)CCCN3CCc4c(n1c1ccccc41)[C@@H]32 [vinpocetine] (10 µM) | 0.176 | 102% (inactive)
25 | C[C@H]1CO[C@@H]2Cn3cc(C(=O)NCc4ccc(F)cc4F)c(=O)c(O)c3C(=O)N12 (10 µM) | -0.00851 | 108% (inactive)
26 | CCc1c(C(=O)C(N)=O)c2c(OCC(=O)O)cccc2n1Cc1ccccc1 [varespladib] (10 µM) | 0.0669 | 108% (inactive)
27 | COc1ccc(Cl)cc1[C@]1(F)C(=O)Nc2cc(C(F)(F)F)ccc21 [flindokalner] (10 µM) | 0.165 | 99.5% (inactive)
28 | O=C1C=C2C=C[C@@H]3C[C@@]2(O1)[C@H]1CCCCN31 [securinine] (10 µM) | 0.327 | 85.5% (inactive)
29 | Cc1ccc2c(Cl)cc(Cl)c(O)c2n1 [chlorquinaldol] (10 µM) | 0.0549 | 99% (inactive)
30 | O=Nc1c(-c2c(O)[nH]c3cc(Br)ccc23)[nH]c2ccccc12 [GSK-3-inhibitor-IX] (0.833333 µM) | -0.0517 | 67% (inactive)
31 | COC(=O)C1=CCCN(C)C1 [arecoline] (10 µM) | 0.184 | 100% (inactive)
32 | CCOC(=O)c1c(/C(C#N)=C\N)c2ccc(Cl)c(Cl)c2n1C (10 µM) | -0.0335 | 105% (inactive)
33 | Cc1n[nH]c(C)c1Cc1sc2c(c1C(=O)N1C[C@H](O)CO1)c(=O)n(C)c(=O)n2CC(C)C (10 µM) | 0.0657 | 106% (inactive)
34 | CC(C)n1cnc2c(NCCc3ccc(O)cc3)nc(-c3csc4ccccc34)nc21 [stemregenin-1] (10 µM) | 0.692 | 67% (inactive)
35 | Cc1cc(C)nc(SCC(=O)Nc2ncc(Cc3cccc4ccccc34)s2)n1 (10 µM) | 0.211 | 96.5% (inactive)
36 | NS(=O)(=O)c1cc(-c2nnn[nH]2)c(NCc2cccs2)cc1Cl [azosemide] (10 µM) | 0.286 | 98.5% (inactive)
37 | CC(C)n1cnc2c(C(=O)N[C@H]3CN4CCC3CC4)cc(Cl)cc21 (10 µM) | 0.38 | 85% (inactive)
38 | CCN1CCN(c2cc(-c3ccc(F)cc3)c3c(n2)CCCCCC3)CC1 [blonanserin] (10 µM) | 0.248 | 107% (inactive)

Row | SMILES | morphology score [1] | SARS-CoV-2 infection rate [2]
39 | C=C1C(=O)[C@]23[C@H](O)[C@H]1CC[C@H]2[C@@]12CO[C@]3(O)[C@@H](O)[C@@H]1C(C)(C)CC[C@@H]2O [Oridonin (Isodonol)] (0.833333 µM) | 0.108 | 97% (inactive)
40 | Cc1ccc(-c2n[nH]c3c2C(c2cccc(O)c2)N(c2ccc(C(=O)O)cc2)C3=O)cc1 (centres undefined) (10 µM) | 0.169 | 91.5% (inactive)
41 | CCNCc1cc(C(C)(C)C)c(O)c(C(C)(C)C)c1 (10 µM) | 0.195 | 99% (inactive)
42 | CN1C(C(=O)Nc2ccccn2)=C(O)c2sc(Cl)cc2S1(=O)=O [lornoxicam] (10 µM) | 0.00915 | 97% (inactive)
43 | Oc1cccc(-c2nc(N3CCOCC3)c3oc4ncccc4c3n2)c1 (10 µM) | -0.0667 | 118% (inactive)
44 | NCCS [cysteamine] (10 µM) | -0.0321 | 112% (inactive)
45 | CC(=O)N[C@@H](CS)C(=O)O [acetylcysteine] (10 µM) | 0.183 | 95.5% (inactive)
46 | CCCC(=O)C1CCN(c2ncnc3c2CN(C(=O)c2ccc(-c4ccccc4)cc2)CC3)CC1 (10 µM) | 0.0512 | 104% (inactive)
47 | CC(C)(C)C(=O)OCOC(=O)[C@@H]1N2C(=O)C[C@H]2S(=O)(=O)C1(C)C [sulbactam-pivoxil] (10 µM) | 0.184 | 89% (inactive)
48 | O=C1[C@H](CC[C@H](O)c2ccc(F)cc2)[C@@H](c2ccc(O)cc2)N1c1ccc(F)cc1 [ezetimibe] (10 µM) | 0.142 | 110% (inactive)
49 | CCCCCCCCOc1ccccc1C(=O)Nc1ccc(C(=O)OCC[N+](C)(CC)CC)cc1 [otilonium] (10 µM) | 0.299 | 101% (inactive)
50 | COC(=O)C1=C(C)NC(C)=C(C(=O)OCCCN2CCC(c3ccccc3)(c3ccccc3)CC2)[C@@H]1c1cccc([N+](=O)[O-])c1 [dexniguldipine] (0.833333 µM) | 0.134 | 97.5% (inactive)
51 | CC(C)(C)c1cc(C(=O)/C(C#N)=N/Nc2cccc(Cl)c2)no1 (10 µM) | -0.0513 | 104% (inactive)
52 | Nc1nc2ccc(Cl)cc2c2nc(-c3ccco3)nn12 (10 µM) | 0.125 | 108% (inactive)
53 | CO[C@H]1C[C@H](O[C@H]2CC[C@@]3(C)[C@H](CC[C@@H]4[C@@H]3CC[C@]3(C)[C@@H](C5=CC(=O)OC5)[C@@H](OC(C)=O)C[C@]43O)C2)O[C@@H](C)[C@@H]1O [oleandrin] (0.833333 µM) | -0.173 | 118% (inactive)
54 | CC(=O)N(OCc1ccccc1)[C@@H]1c2cc(C#N)ccc2OC(C)(C)[C@H]1O (10 µM) | 0.159 | 97.5% (inactive)
55 | O=C(NCc1ccncc1)C12CC3CC(C1)CC(c1ccc(Cl)cc1)(C3)C2 (10 µM) | 0.00848 | 97% (inactive)
56 | Cc1c2oc3c(C)ccc(C(=O)N[C@@H]4C(=O)N[C@@H](C(C)C)C(=O)N5CCC[C@H]5C(=O)N(C)CC(=O)N(C)[C@@H](C(C)C)C(=O)O[C@@H]4C)c3nc-2c(C(=O)N[C@@H]2C(=O)N[C@@H](C(C)C)C(=O)N3CCC[C@H]3C(=O)N(C)CC(=O)N(C)[C@@H](C(C)C)C(=O)O[C@@H]2C)c(N)c1=O [actinomycin-d] (0.833333 µM) | 0.164 | 93% (inactive)
57 | C1Cc2[nH]nc(-c3nn[nH]n3)c2C1 (10 µM) | -0.0417 | 109% (inactive)
